# Hits are enriched below; roughly 1.3% of the tested compounds scored in any of these assays.
# PrP 5UTR inh = inhibition of PrP 5' UTR reporter expression | inhibition, % (test concentration not listed) | cell-based PrP 5' UTR mRNA reporter, plate reader | 340,000 tested, 0.35% active; in the data active = inhibition above about 52%; note: 0 = median of the neutral control wells
# FadD28 binding = inhibitors of FadD28 bisubstrate probe binding, primary screen, biochemical, fluorescence polarization, single point. Mycobacterium tuberculosis FadD28 fatty-acid-AMP ligase. inhibition, % at 12.5 µM. AID 588549, 2011. 360,000 tested, 0.22% active; in the data active = inhibition above about 8.5%, passing the limit was not always enough
# RecA intein inh = Mtb RecA intein splicing inhibitors, primary screen, biochemical, fluorescence, HTS; Protein RecA (Mycobacterium tuberculosis (strain ATCC 25618 / H37Rv)), P9WHJ3; cell-free RecA intein splicing; inhibition, % (test concentration not listed); 290,000 tested, 0.75% active; in the data active = inhibition above about 30%;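 note: 0% = vehicle wells and 100% = reference inhibitor control wells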
# Mtb UGM inh = M. tuberculosis UGM enzyme inhibitors, primary screen, biochemical, fluorescence polarization, single point; AID 504406, 2011; UDP-galactopyranose mutase (Mycobacterium tuberculosis (strain ATCC 25618 / H37Rv)), …; purified UGM, fluorescence polarization probe displacement; 320,000 tested, 0.06% active; inhibition, % at 10 µM; in the data active = inhibition above about 10%, passing the limit was not always enough
# BJeLR lethal = MLPCN primary cell-based screen for lethality selective to Ras in HRASV12 cells | AID 1554, 2009 | 300,000 tested, 0.17% active | BJeLR (HRASV12) viability, CellTiter-Glo ATP luminescence, 48 h | inhibition, % (no concentration beside the values); in the data active = inhibition above about 50%
# Rv3671c inh = Rv3671c serine protease inhibitors, primary screen, biochemical, fluorescence polarization, M. tuberculosis H37Rv | P9WHR9 | inhibition, % at 5.96 µM | 320,000 tested, 0.048% active | AID 2606, 2010; in the data active = inhibition above about 38%;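 note: extracellular domain of Rv3671c used as enzyme; 0% = enzyme with DMSO and 100% = no enzyme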
# Target sequence (P9WHR9 whole entry, looked up, the tested form may be a part): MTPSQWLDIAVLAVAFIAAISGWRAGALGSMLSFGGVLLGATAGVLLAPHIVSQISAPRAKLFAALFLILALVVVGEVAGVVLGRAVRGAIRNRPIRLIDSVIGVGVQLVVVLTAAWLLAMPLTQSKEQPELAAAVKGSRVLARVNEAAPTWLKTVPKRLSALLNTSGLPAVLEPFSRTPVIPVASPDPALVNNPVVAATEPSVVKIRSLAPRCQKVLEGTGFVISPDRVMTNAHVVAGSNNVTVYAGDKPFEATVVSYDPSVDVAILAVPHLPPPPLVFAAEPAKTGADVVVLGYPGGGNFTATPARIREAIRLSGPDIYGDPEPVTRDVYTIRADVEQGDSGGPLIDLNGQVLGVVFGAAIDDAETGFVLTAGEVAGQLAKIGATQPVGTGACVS
# PrP UTR cherry = prion 5' UTR mRNA inhibition, cherry-pick retest; cell-based prion protein 5' UTR reporter, plate reader; inhibition, % at 2.5 µM; 1,100 tested, 48% active; shares compounds with PrP 5UTR inh; AID 504592, 2011; in the data active = inhibition above about 54%
# Active calls of the source: *; x = not tested or not shown.
SMILES,PrP 5UTR inh,FadD28 binding,RecA intein inh,Mtb UGM inh,BJeLR lethal,Rv3671c inh,PrP UTR cherry
CC1CN(C(=O)CCC(=O)NCc2ccc(Cl)cc2)c2ccccc2S1 (configuration not stated),62.9*,-1.5,0.2,1.6,-5.1,-1.4,-13.2
NCCNCCNCCN,89.3*,-4.0,-2.3,1.6,-1.2,6.2,-57.8
CCN(CC)C(=O)C1=C(C)N(CCCOC)C(=O)C(CC(=O)NC(c2ccccc2)c2ccccc2)C1 (configuration not stated),x,0.9,x,x,x,x,x
CC(=O)C1=C(C)OC(N)=C(C#N)C1c1ccncc1 (configuration not stated),-20.3,-1.2,-0.7,1.7,1.4,-0.1,x
CC1(C(=O)Nc2cccc(C#N)c2)CCN1C(=O)C1(c2ccccc2)CC1 (configuration not stated),x,-3.5,x,x,x,x,x
O=C1OCCC1=COCCCCCOC=C1CCOC1=O,x,0.5,x,x,x,x,x
CC(C)CC1C(=O)N(Cc2cn(CC3CCCCC3)nn2)CCS(=O)(=O)N1Cc1ccc(-c2cccc(C#N)c2)cc1 (configuration not stated),3.3,-2.7,x,x,x,x,x
CC(C)C(C(=O)NCc1ccco1)N(CC1CCCO1)C(=O)CNS(=O)(=O)c1ccccc1 (configuration not stated),68.3*,-0.1,-2.8,-1.9,2.4,6.2,-9.0
CC1CCN(c2ccc(-c3cccc(NC(=O)C(F)(F)F)c3)nn2)CC1,82.5*,-3.4,-2.5,2.8,10.7,-0.2,85.5*
Nc1ccc2c(O)cc(S(=O)(=O)O)cc2c1,-20.9,-0.4,x,x,x,x,x
O=c1cc2c(nn1Cc1cccc(Cl)c1)-c1ccccc1CC2,57.3*,-2.0,-0.4,1.0,0.4,1.3,17.0
COC(=O)C12OCC34C(CC5C(C)=C(O)C(=O)CC5(C)C3C(O)C1O)OC(=O)C(OC(=O)C=C(C)C)C24 (configuration not stated),82.6*,0.4,x,x,x,x,85.7*
O=C(c1cnn2ccccc12)N1CCCc2ccccc21,60.4*,-0.2,1.8,-3.5,-5.5,-8.2,31.9
Cc1cc(C(=O)NNC(=O)Cc2ccc(Cl)c(Cl)c2)c(C)o1,-24.1,-6.5,x,x,x,x,x
CC(O)(c1cccc(F)c1)c1nc(-c2cc(F)cc(F)c2)cs1 (configuration not stated),x,-1.9,x,x,x,x,x
CC1=C(N2CC2)C(=O)C(CO)=C(N2CC2)C1=O,97.7*,0.5,x,x,x,x,97.2*
c1ccc(NN(Cc2ccccn2)c2ccccc2)cc1,x,1.2,x,x,x,x,x
COc1cc2c(c(OC)c1O)-c1ccc(OC)c(=O)cc1C(NC(=O)C(F)(F)F)CC2 (configuration not stated),54.4*,-2.7,x,x,x,x,90.0*
Cc1ccc(CNC(=O)CCC2CCCN(C(=O)CCC(F)(F)F)C2)o1 (configuration not stated),-44.3,-4.2,-2.2,0.2,-6.1,-5.4,x
COC1=C(C)C(=O)C2=C(C1=O)C1C3CC4=C(C(=O)C(OC)=C(C)C4=O)C(CNC(=O)C(C)=O)N3C(C#N)C(C2)N1C (configuration not stated),93.8*,0.1,x,x,x,x,97.4*
CNc1cc(C)c(C#N)c2nc3ccccc3n12,-16.8,0.4,-44.5,1.3,-4.3,-7.1,x
COc1ccc(C(=O)Nc2ccc(C)cn2)c(OC)c1,78.8*,-5.1,-2.5,-0.4,12.0,-3.5,75.1*
CCOC(=O)N1CCN(C(=O)c2ccc3c(c2)sc2nc(-c4ccc(OC)cc4)cn23)CC1,-31.8,0.9,-1.9,-5.0,6.0,4.8,x
Cn1c(=O)oc2cc(S(=O)(=O)N3CCC(C(=O)N4CC=C(c5ccccc5)CC4)CC3)ccc21,61.2*,-4.5,x,x,x,x,-5.2
